Only some compounds are listed: those with a hit (about 9.4% of all), similar ones and a draw of the others.
ELG1 genotoxic = qHTS screen for small molecules that induce genotoxicity in human embryonic kidney (HEK293T) cells expressing luciferase-tagged ELG1; HEK293T ELG1-luciferase reporter, luminescence, 16 h; Potency, µM (top dose mostly 46 µM), for the others: at the top dose activity change, positive = activation, usual class: activators; hit rate 1.3% among 330,000; note: % of control where 0% means no effect; nearly all actives have a fitted effect of over 60% in size
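HEK293T cells expressing luciferase-tagged ELG1 were exposed to compound or DMSO vehicle for 16 hr at 37 °C and 5% CO2. Luciferase activity was then measured with ONE-Glo after 30 min at room temperature.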
NPC1 promoter act = qHTS Assay for NPC1 Promoter Activators; Huh7 NPC1 promoter luciferase reporter, 24 h; Potency, µM (top dose mostly 9.22 µM), inactives show at the top dose activation, most hits filed as activators; hit rate 2.4% among 320,000; AID 485313, 2010; note: % of control where 0% means no effect; nearly all actives have a fitted effect of over 60% in size
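NPC1 promoter–luciferase Huh7 cells; 24 h compound; luminescence.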
ELG1 DNA repair = qHTS screen for small molecules that inhibit ELG1-dependent DNA repair in human embryonic kidney (HEK293T) cells expressing luciferase-tagged ELG1. HEK293T ELG1-luciferase reporter, luminescence, 16 h; DNA damage induced by 5-fluorouridine. Potency, µM (series often up to 46.1 µM), inactives show at the highest dose activity change, negative = inhibition, most hits filed as inhibitors. hit rate 2.3% among 330,000; note: % is set by controls: 0 for no effect and ±100 for the full control effect; nearly all actives have a fitted effect of over 55% in size
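DMSO vehicle served as the neutral condition. Each well held 2,000 cells given 5-fluorouridine plus compound; after 16 hr at 37 °C/5% CO2, ONE-Glo was added and luciferase measured 30 min later.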
SMN2 splice up = qHTS Assay for Enhancers of SMN2 Splice Variant Expression. Potency, µM (titrated, usually from 46.1 µM), for inactives: at the highest dose activity change, positive = activation, most hits filed as activators. HEK293 SMN2-luciferase splicing reporter, luminescence, 30-36 h. hit rate 2.8% among 210,000; note: % of control where 0% means no effect; nearly all actives have a fitted effect of over 55% in size
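HEK293 cells carry an SMN2 minigene-luciferase reporter in which exon 7 inclusion puts luciferase in frame. Cells were seeded at 2000 cells/well, attached for 10-12 hours, then exposed to compounds for 30-36 hours at 37C before ONE-Glo luminescence.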
Rab9 prom act = qHTS Assay for Rab9 Promoter Activators. Potency, µM (titrated, usually from 9.22 µM), for the others: at the highest dose activation, negative = inhibition, hits mostly activators. Huh7 Rab9 promoter-luciferase reporter, luminescence, 24 h. hit rate 2.8% among 320,000; note: % of control where 0% means no effect; nearly all actives have a fitted effect of over 60% in size
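Huh7 cells stably carrying Rab9 promoter–luciferase reporter, plated 1500 cells/well, compound added after 2 h and incubated 24 h at 37 °C; luciferase luminescence then read after 10 min with detection reagent.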
FLuc modulator = qHTS profiling assay for firefly luciferase inhibitor/activator using purifed enzyme and Km concentrations of substrates (counterscreen for miR-21 project) | Luciferin 4-monooxygenase (Photinus pyralis), P08659 | purified FLuc, Km substrates, luminescence inhibition | Potency, µM (top dose mostly 57.5 µM), for the others: at the top dose activity change, negative = inhibition, hits mostly inhibitors | hit rate 6.9% among 360,000;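 note: plate controls were vehicle for no effect and reference inhibitor for full effect; nearly all actives have a fitted effect of over 55% in size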
Target sequence (P08659 whole entry, looked up): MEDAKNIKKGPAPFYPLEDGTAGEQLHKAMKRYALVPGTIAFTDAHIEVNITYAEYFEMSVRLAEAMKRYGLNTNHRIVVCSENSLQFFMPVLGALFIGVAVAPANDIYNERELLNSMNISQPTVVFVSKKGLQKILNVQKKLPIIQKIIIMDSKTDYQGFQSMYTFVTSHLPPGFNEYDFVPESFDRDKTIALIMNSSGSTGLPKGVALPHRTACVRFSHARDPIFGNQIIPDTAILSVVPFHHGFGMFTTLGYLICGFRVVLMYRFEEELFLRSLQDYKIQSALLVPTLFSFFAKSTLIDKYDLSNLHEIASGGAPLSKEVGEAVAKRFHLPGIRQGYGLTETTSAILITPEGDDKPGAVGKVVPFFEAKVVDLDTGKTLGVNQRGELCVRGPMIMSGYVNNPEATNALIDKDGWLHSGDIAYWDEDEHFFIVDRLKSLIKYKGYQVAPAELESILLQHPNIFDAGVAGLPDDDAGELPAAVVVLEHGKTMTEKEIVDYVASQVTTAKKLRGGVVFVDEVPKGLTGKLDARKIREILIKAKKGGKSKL
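Biochemical qHTS of compounds, final roughly 60 µM downward over six points, against 10 nM purified firefly luciferase using Km concentrations of substrates (10 uM D-luciferin, 10 uM ATP) in Tris acetate pH 7.5 buffer; luminescence output.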
* = called active by the depositor; ? = inconclusive; nt = no result shown. Calls come from the whole dose curve; as a rule, active = well fitted curve in the direction sought with a large enough effect; inconclusive = small, poorly fitted or top-dose-only effect, or another doubt; inactive = no such curve, though single readings can be large; an effect the other way counts as inactive or inconclusive. Potency is the fitted concentration of half-maximal effect.

SMILES | ELG1 genotoxic | NPC1 promoter act | ELG1 DNA repair | SMN2 splice up | Rab9 prom act | FLuc modulator
CCN(CC)c1ccc2c(O)cc(=O)oc2c1 | 3% | 0% | 1% | 7% | 1% | 12µM*
Cc1cccc2c1-c1sc(C(=O)Nc3ccccc3N3CCN(C)CC3)cc1CO2 | -8% | -2% | 21µM* | nt | -5% | 2%
COCOc1cc(OC)ccc1C(=O)/C=C/c1ccc2c(c1)OCO2 | nt | nt | nt | 12% | nt | nt
CC(C)=NNc1nc(-c2ccc([N+](=O)[O-])cc2)cs1 | 9% | 7% | 17% | -26% | 12% | ?
O=C(Nc1ccccc1O)c1cc2cc(Br)ccc2oc1=O | ? | 3.5µM* | ? | nt | ? | ?
COc1ccc(-c2cc(C(=O)Nc3ccn(Cc4ccc(C)cc4)n3)no2)cc1OC | nt | nt | nt | -2% | nt | -2%
COc1ccc(OCC(=O)N/N=C(\C)c2ccc(-n3ccnc3)cc2)cc1 | 0% | 1% | 12% | -19% | -3% | 6µM*
COC(=O)c1ccc(C(=O)Nc2ccc3nc(-c4ccncc4)[nH]c3c2)cc1 | -1% | -6% | -14% | nt | -5% | -5%
COC(=O)N1CCC[C@@]2(CCN(c3ccccn3)C2)C1 | nt | nt | nt | 3% | nt | nt
CC(=O)Nc1ccc(/C(C)=N/Nc2nc(N3CCOCC3)nc(N3CCOCC3)n2)cc1 | -3% | 6% | ? | -12% | 8% | 0%
O=C(NCc1cccnc1)/C(=C\c1ccc(-c2ccc(Br)cc2)o1)S(=O)(=O)c1ccccc1 | -12% | -17% | 21µM* | -99% | -16% | -8%
CCn1c(SCC(=O)Nc2ccc(N3CCOCC3)c(Cl)c2)nnc1-c1ccc(N)cc1 | 2% | 2% | -10% | -16% | 2% | 13µM*
Cc1ccccc1OCC(=O)Nn1c(COc2ccccc2)nc2ccccc2c1=O | 8% | 0% | 16% | 0% | -2% | 27µM*
COc1ccc(-c2nnc(N)s2)cc1 | ? | 22% | ? | 11% | 23% | 17µM*
CCCCOc1ccc(C(=O)Nc2cccc(-c3nc4cccnc4s3)c2)cc1 | nt | nt | nt | nt | nt | 1%
CC(C)CNS(=O)(=O)c1ccc(CCC(=O)N2CCN(c3ccc(F)cc3)CC2)cc1 | -21% | -11% | 12µM* | -36% | -13% | 3%
CCc1cccc(C)c1NC(=O)Cn1ccn(-c2cccc(OC)c2)c(=O)c1=O | nt | nt | nt | nt | nt | -20%
Nc1nc(-c2ccc3c(c2)NC(=O)CO3)cs1 | ? | -1% | ? | -39% | 3% | -10%
COc1cccc(CCNC(=O)C2CCCN(c3ncnc4c3nc3n4CCCCC3)C2)c1OC (configuration not stated) | -6% | 1% | 7.3µM* | nt | 2% | 0%
Cc1c(Cl)cccc1NC(=O)Nc1ccccc1C(N)=O | 7% | -8% | 0% | -24% | -6% | -10%
O=C(COC(=O)c1cc([N+](=O)[O-])ccc1NCCO)c1ccc(Cl)cc1 | -5% | -3% | ? | -8% | -1% | -1%
C/C(=C\C(=O)c1ccccc1)NNC(=O)c1ccc(Cl)cc1 | 2% | -2% | 9% | nt | 8% | -16%
O=C(Nc1ccccc1F)c1cccc(C(=O)Nc2ccccc2F)c1 | 3% | 29% | 9% | nt | ? | ?
CCc1ccc(Nc2nnc(-n3nc(C)cc3C)c3ccccc23)cc1 | nt | nt | nt | 42% | nt | ?
COc1ccc(OC)c(NC(=O)CSc2ncnc3c2cnn3-c2ccccc2Cl)c1 | -14% | -27% | 9.2µM* | -107% | -30% | 2%
SMILES | ELG1 genotoxic | NPC1 promoter act | ELG1 DNA repair | SMN2 splice up | Rab9 prom act | FLuc modulator
Cc1ccc(CSc2nc3cccnc3n2Cc2ccc(C(=O)NC3CCCCC3)cc2)cc1 | nt | nt | nt | nt | nt | 0.34µM*
CCc1ccc(C(=O)NC2CCCCC2)s1 | 39% | 2.5µM* | ? | 13µM* | 2.2µM* | 12µM*
CCCn1c(/N=C/c2ccc3c(c2)OCO3)nc2ccccc21 | -2% | 11% | ? | -32% | 1% | 4.8µM*
Cc1nonc1NC(=O)c1oc2ccc(F)cc2c1C | 14% | ? | ? | nt | ? | -1%
Cn1c(SCC(=O)Nc2nccs2)nnc1-c1ccncc1 | -3% | 6% | 4% | 9% | 4% | -1%
Cc1nn2c(-c3ccco3)ccnc2c1-c1ccc(F)cc1 | nt | nt | nt | 1% | nt | ?
Cc1ccc(C)c(Nc2nn3c(=O)c4ccc(C(=O)NCc5cccs5)cc4nc3s2)c1 | nt | nt | nt | nt | nt | -6%
COc1ccccc1N1CCN(c2ncnc3sc(C(=O)NCC4CCCO4)c(C)c23)CC1 (configuration not stated) | -11% | -6% | 9.2µM* | nt | -2% | 3%
O=C(NCC1CCCO1)c1cc(-c2ccc(F)cc2)no1 (configuration not stated) | ? | 23% | ? | nt | 3.2µM* | ?
CCCn1c(=O)c2sccc2n2c(CCCC(=O)NC3CCN(Cc4ccccc4)CC3)nnc12 | 0% | -2% | 8% | nt | 8% | 1%
COc1ccc(NC(=S)Nc2ccc(N)c([N+](=O)[O-])c2)cc1 | ? | 9% | ? | 16µM* | 12% | ?
COC(=O)c1ccc(CNC(=O)c2cc(COc3cncc(Cl)c3)on2)cc1 | -18% | -6% | 21µM* | nt | -13% | 0%
O=C(O)c1ccccc1C(=O)Nc1ccc(Oc2ccccc2)cc1 | 1% | 0% | ? | nt | 1% | 27µM*
c1ccc2c(c1)CCN(c1nc3ccccc3n3cnnc13)C2 | 0% | -1% | ? | 12% | 7% | ?
COC(=O)c1sccc1NC(=O)Nc1ccc(F)cc1F | 4% | -3% | ? | nt | 2% | 21µM*
CCc1ccccc1NC(=O)Cn1c(C(=O)OC)cc2oc(C)cc21 | nt | nt | nt | 0% | nt | 4%
O=C(CN1C(=O)COc2ccc(S(=O)(=O)N3CCCCCC3)cc21)Nc1cccc(Cl)c1 | nt | nt | nt | nt | nt | -17%
CCOC(=O)c1ccc(NC(=O)C2CCN(C(=O)N3CC(C)Oc4ccc(C)cc43)CC2)cc1 (configuration not stated) | nt | nt | nt | nt | nt | -8%
COCCNC(=O)c1nn(-c2ccc(C)cc2)c(=O)n(C)c1=O | nt | nt | nt | nt | nt | -2%
Fc1ccc(Cc2cn3cc(-c4ccc(F)cc4)nc3s2)cc1 | nt | nt | nt | 3.2µM* | nt | 0.3µM*

From PubChem BioAssay
